# Hit rate of the full screen: of about 320,000 compounds, about 240 (0.075%) were called active. The entries come from a sample that favours actives as a whole. Values without a mark were called inactive.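 How the source made its calls: active means inhibition at or above 25%, using the most active replicate where run in duplicate; inactive means inhibition below 25%.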
# Biological target: Serine/threonine-protein kinase 33 (Homo sapiens) (UniProt Q9BYT3)
# Assay: inhibitors of purified STK33 kinase, primary screen, biochemical, ADP-Glo luminescence, homogeneous, cell-free (AID 2661)
# Settings: purified STK33, MBP phosphorylation, at 10 µM, stronger effect = higher value
# Chain of Serine/threonine-protein kinase 33 (Homo sapiens) (Q9BYT3 whole entry, looked up): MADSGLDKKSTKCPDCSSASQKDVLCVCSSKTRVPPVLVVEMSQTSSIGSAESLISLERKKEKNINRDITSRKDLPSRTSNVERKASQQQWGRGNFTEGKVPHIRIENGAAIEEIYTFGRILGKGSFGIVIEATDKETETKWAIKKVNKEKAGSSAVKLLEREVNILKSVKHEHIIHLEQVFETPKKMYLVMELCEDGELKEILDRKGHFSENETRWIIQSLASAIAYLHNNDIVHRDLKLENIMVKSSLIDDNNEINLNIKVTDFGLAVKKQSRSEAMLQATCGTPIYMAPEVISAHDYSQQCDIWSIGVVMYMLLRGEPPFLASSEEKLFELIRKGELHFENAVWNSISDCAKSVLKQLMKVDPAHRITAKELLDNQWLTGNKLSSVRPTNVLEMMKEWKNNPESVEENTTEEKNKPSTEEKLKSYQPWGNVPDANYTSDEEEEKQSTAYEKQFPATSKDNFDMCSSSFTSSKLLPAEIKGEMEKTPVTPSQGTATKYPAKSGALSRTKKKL
row,SMILES,inhibition
1,CC(C)C[C@H](CO)Nc1nc(N(C)c2cccc(Cl)c2)c2ncn(C(C)C)c2n1,-0.739%
2,O=C(COc1ccccc1F)Nc1nc(-c2ccccn2)cs1,-1.01%
3,COc1ccccc1N(CC(=O)Nc1ccc(C)cc1Cl)S(=O)(=O)c1cccs1,-0.284%
4,Oc1ccc(N=Cc2sc3ccccc3c2Cl)cc1,1.25%
5,COc1ccc(C(=O)O)cc1S(=O)(=O)NC1CCN(Cc2ccccc2)CC1,-0.986%
6,Cn1cncc1C#Cc1c(-c2ccsc2)sc2ccccc12,0.202%
7,CC(Oc1ccc2c(-c3ccccc3)cc(=O)oc2c1)C(=O)NC(Cc1c[nH]c2ccccc12)C(=O)O (stereo unspecified),-3%
8,COc1ccc2sc(-c3ccc(S(C)(=O)=O)cc3)c(C#Cc3cncn3C)c2c1,-0.341%
9,COc1ccc2nc3n(c(=O)c2c1)-c1cc(C)ccc1C(=O)NC3Cc1ccc(O)cc1 (stereo unspecified),-0.57%
10,COc1cccc2sc3cc(NCC[C@@H]4CCCN4C)ccc3c(=O)c12,4.13%
11,O=C(CN1C(=O)c2ccc([N+](=O)[O-])cc2C1=O)Nc1nnc(C2CC2)s1,-0.729%
12,Cc1ccc(C)c(NC(=O)CN(C)C(=O)COc2ccc3ccccc3c2)c1,-0.402%
13,CC(C)n1cnc2c(Nc3cccc(Cl)c3)nc(N(CCO)CCCO)nc21,55.5% (active)
14,Cc1ccc(CNC(=O)COC(=O)C2CCC2)cc1,-0.167%
15,Cc1ccc2c(c1)NC(=O)[C@@]1(C)[C@@H](c3ccccc3)[C@H]3COc4ccc(Cl)cc4[C@@H]3N1C2=O,-0.222%
16,CN=C(Nc1cccc(S(=O)(=O)N2CCOCC2)c1)c1ccccc1,-1.05%
17,NC(=O)Nc1ccc(C(=O)OCC(=O)NC2CCCc3ccccc32)cc1 (stereo unspecified),-0.0928%
18,O=C(c1ccc(S(=O)(=O)NCc2ccco2)cc1)N1CCN(c2ccccc2)CC1,-0.564%
19,O=C(CSc1nccn1-c1cccc(F)c1)NC1CCCC1,0.473%
20,CCN(C(=O)CSc1cccc[n+]1[O-])c1ccccc1,-2.46%
21,Cc1ccsc1C(=O)NCCc1ccco1,-0.976%

row,SMILES,inhibition
1,CCOC(=O)COc1cc(OCC(=O)OCC)c2c(=O)cc(-c3ccccc3)oc2c1,-0.944%
2,O=C(COC(=O)c1cc(S(=O)(=O)N2CCOCC2)ccc1F)NC1CC1,-1.08%
3,CC(OC(=O)c1ccc(Cl)cc1O)C(=O)NCCC1=CCCCC1 (stereo unspecified),-0.652%
4,O=C1N=C(N2CCCC2)S/C1=C\c1cccc(Br)c1,-0.704%
5,Cc1ccc(S(=O)(=O)Nc2ccc(F)c(S(=O)(=O)N3CCOCC3)c2)cc1,-2.74%
6,CC(=O)NC(CC(=O)Nc1ccc(S(=O)(=O)N2CCOCC2)cc1)c1ccccc1 (stereo unspecified),2.28%
7,CC(NC(=O)COC(=O)CCC(=O)c1ccc(Cl)cc1)c1ccccc1 (stereo unspecified),0.0433%
8,O=C(COC(=O)c1ccc(O)cc1O)c1ccc2c(c1)OCCO2,1.53%
9,O=C(COC(=O)c1ccc2c(c1)OCCO2)NCc1ccccc1Cl,0.627%
10,CC1CCCCC1NCC(=O)Nc1ccccc1C(=O)Nc1ccccc1 (stereo unspecified),0.481%
11,COc1ccc(C(=O)Nc2cc(S(=O)(=O)N3CCCC3)ccc2Cl)cc1,0.138%
12,Cc1cc(C)nc(N/N=C/c2ccc([N+](=O)[O-])o2)n1,0.179%
13,CC1(c2ccccc2)NC(=O)N(CC(=O)N2CC(=O)Nc3ccccc32)C1=O (stereo unspecified),-2.96%
14,CN1CCN(C(=O)c2ccc(-c3ccc(Br)cc3)o2)CC1,-1.87%
15,O=C1NC(Cc2ccc(O)cc2)c2nc3ccc(Cl)cc3c(=O)n2-c2ccccc21 (stereo unspecified),-0.58%
16,CCC(CO)Oc1cc(NCc2ccccc2)c2ncn(C3CCCC3)c2c1 (stereo unspecified),3.27%
17,Fc1ccc2cnc(-c3ccccc3)cc2c1,-0.562%
18,O=C(Nc1cccc(S(=O)(=O)N2CCOCC2)c1)C12CC3CC(CC(C3)C1)C2,-0.903%
19,CN(CC(=O)Nc1ccc(C(N)=O)cc1)S(=O)(=O)c1ccc2c(c1)OCCO2,-0.492%
20,COc1cc(OC)cc(C(=O)NNC(=O)Cc2cccs2)c1,-0.657%
21,O=C(COC(=O)c1ccc(F)cc1)NCC1COc2ccccc2O1 (stereo unspecified),-0.961%

row,SMILES,inhibition
1,CN(CCc1ccccc1)C(=O)c1cccc(NC(=O)Cc2ccc([N+](=O)[O-])cc2)c1,0.236%
2,O=C1CC2(CCCC2)C(=O)N1CN1CCN(S(=O)(=O)c2ccc(F)cc2F)CC1,0.0533%
3,Cc1onc(-c2c(F)cccc2Cl)c1C(=O)OCC(=O)N1C(C)CCCC1C (stereo unspecified),-0.377%
4,Cc1ccccc1SCC(=O)OCC(=O)N1CC(=O)Nc2ccccc21,-0.869%
5,COc1cc(OC)cc(-c2sc3ccc(OC)cc3c2-c2ccc3cc[nH]c3c2)c1,1.63%
6,CC1CN(C(=O)c2ccc([N+](=O)[O-])s2)CC(C)O1 (stereo unspecified),-2.19%
7,O=C1CCC/C=C\C[C@@H](CC(=O)N(CCO)Cc2ccccc2)C(=O)NCCO1,-0.894%
8,C[C@]12CC[C@H](O)CC1=CCC1C2CC[C@@]2(C)C1CC[C@@H]2NC(=O)CCC(=O)O (stereo partly specified),-0.89%
9,Cc1ccc(S(=O)(=O)N2[C@@H](c3ccc(Br)cc3)C(C(=O)O)=C[C@H]2CC2CCCC2)cc1,-2.01%
10,COc1cccc(NC(=O)COc2cccnc2[N+](=O)[O-])c1,-0.0978%
11,CC(C#N)OC(=O)c1cccnc1SCC(=O)Nc1ccc2c(c1)OCO2 (stereo unspecified),0.605%
12,O=C(Cn1cnc2c(OCc3ccccc3)ncnc21)NCc1nc2ccccc2[nH]1,0.0433%
13,CCN(CC(=O)NCc1ccc(F)cc1)S(=O)(=O)c1ccc(Cl)s1,0.0366%
14,Cc1ccc(NC(=O)c2ccc(Cl)nc2)cc1S(=O)(=O)N1CCOCC1,-0.219%
15,Cc1ccc(C)c(NC(=O)COC(=O)c2nn(C)c(=O)c3ccccc23)c1,0.213%
16,Cc1ccc(NC(=O)Cn2cnc3c(OCc4ccccc4)ncnc32)cc1C,-0.221%
17,CC1CCN(C2=NC(=O)/C(=C/c3cn[nH]c3-c3ccccc3)S2)CC1,0.902%
18,CCOC(=O)[C@H]1[C@H]2COc3cc(OC)ccc3[C@@H]2N2C(=O)CN(Cc3ccc(Cl)cc3)C(=O)[C@@]12C,0.914%
19,CCCCCCSc1ccc([C@@H]2[C@H]3C(=O)N(CC)C(=O)[C@H]3[C@]3(C(=O)OC)CCCCN23)cc1,1.08%
20,COc1ccc(-c2nc3cnccn3c2NC2CCCCC2)cc1-c1cccc(Cl)c1,0.0525%
21,O=C(COc1ccc(Br)cc1F)NCC1(N2CCCCC2)CCCCC1,-1.07%

row,SMILES,inhibition
1,O=C(C[C@H]1C/C=C\C[C@@H](NC(=O)OCC2c3ccccc3-c3ccccc32)C(=O)O[C@@H](c2ccccc2)CNC1=O)N[C@H](CO)Cc1ccccc1,0.211%
2,CCOc1cc(/C=C2\SC(N3CCCC(C)C3)=NC2=O)ccc1O (stereo unspecified),26.4% (active)
3,CCOC(=O)C1CCN(C(=O)CN2C(=O)NC(C)(c3ccc4cc(OC)ccc4c3)C2=O)CC1 (stereo unspecified),-0.656%
4,CCOc1cc(/C=C2\SC(N3CCCCC3)=NC2=O)ccc1O,8.65%
5,S=C(Nc1cccc(Cl)c1)Nc1ccc2cn[nH]c2c1,27% (active)
6,C[C@H]1COC(=O)[C@H](CC(=O)OC(C)(C)C)C/C=C\C[C@@H](CC(=O)N[C@H](CO)Cc2ccccc2)C(=O)N1,0.871%
7,CC1CCN(C2=NC(=O)/C(=C/c3ccc(O)cc3)S2)CC1,25.8% (active)
8,COc1ccc(C(=O)COC(=O)C(O)c2ccccc2)c(OC)c1 (stereo unspecified),-0.118%
9,CCOC(=O)COc1cc(O)c2c(=O)cc(-c3ccccc3)oc2c1,1.27%
10,CC1(C)CC[C@@]2(C(=O)O)C(C1)C1=CCC3[C@@]4(C)CC[C@H](O)C(C)(C)C4CC[C@@]3(C)[C@]1(C)C[C@H]2O (stereo partly specified),-0.618%
11,Cc1csc(=O)n1CC(=O)Nc1ccc(S(C)(=O)=O)cc1,-0.384%
12,O=C1COc2ccc(C(=O)COC(=O)c3ccccc3Cl)cc2N1,-0.902%
13,CC(C)CC1NC(=O)c2cc(Cl)ccc2-n2c1nc1ccccc1c2=O (stereo unspecified),-0.406%
14,O=C(COC(=O)c1cccnc1Cl)NC(=O)NC1CCCCC1,-0.374%
15,COc1ccc(C(=O)C(C)OC(=O)c2cccc(S(=O)(=O)Nc3c(C)n(C)n(-c4ccccc4)c3=O)c2)cc1 (stereo unspecified),-0.0798%
16,COc1ccc(C(=O)COC(=O)c2c(C)noc2C)cc1Cl,0.472%
17,CC1CCCCC1NC(=O)Cn1cnc2c1c(=O)n(C)c(=O)n2C (stereo unspecified),1.66%
18,COCC(C)n1c(SCC(=O)NC2CCCCC2C)nc2ccccc2c1=O (stereo unspecified),1.21%
